High-throughput results (PubChem BioAssay)
Hits are enriched below; roughly 7.7% of the tested compounds scored in any of these assays.
NOMO-1 viab – NOMO-1 AML cell viability reduction, primary screen, STK33 inhibitor project, CellTiter-Glo luminescence | NOMO-1 AML viability, 72 h | inhibition, % (concentration not given with the values) | 37,000 tested, 7.5% active | AID 2330, 2010; in the data active = inhibition above about 80%; inconclusive = no clear call, values can overlap the other calls
PD-1 reversal – activators reversing PD-1 mediated T-cell inhibition, primary screen, luminescence, primary human CD4 T cells, PD-L1 beads; CellTiter-Glo 96 h; activation, % (test concentration not listed); 29,000 tested, under 10 active; AID 2316, 2010; call rule not given here;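 also: 0% = median vehicle wells and 100% = positive control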
Hedgehog inh – Hedgehog pathway signaling inhibitors, primary screen, luminescence, Shh-LIGHT2 cells, Gli-luciferase | 22,000 tested, 2.1% active | AID 2313, 2010 | inhibition, % (no concentration beside the values) | Shh-LIGHT2 Gli-luciferase reporter, 30 h;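 active = mean inhibition across valid replicates above about 65%, limit read from the data; inconclusive = mean under the limit, yet half or more replicates past it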;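 also: pathway switched on by Shh-conditioned medium diluted 1 in 25 in low serum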
Starred values were filed as active, the others as inactive; ? = inconclusive; nt = no result given.

SMILES | NOMO-1 viab | PD-1 reversal | Hedgehog inh
O=C(Cn1cnc2ccccc2c1=O)Nc1cc(Cl)c(Cl)cc1Cl | 26 | 3 | nt
C[C@H]1CN([C@@H](C)CO)C(=O)c2cc(NC(=O)Nc3ccc(C(F)(F)F)cc3)ccc2O[C@@H]1CN(C)Cc1ccc(-c2ccccc2)cc1 | 107* | -1 | nt
NC(=O)c1c(NC(=O)COc2ccc3ccccc3c2)sc2c1CCCCCC2 | 6 | 1 | nt
C[C@@H]1CN([C@@H](C)CO)C(=O)c2cccc(NC(=O)Nc3cccc4ccccc34)c2O[C@H]1CN(C)S(=O)(=O)c1ccc(F)cc1 | 15 | -1 | -41
C[C@H]1CN([C@@H](C)CO)C(=O)c2cc(NC(=O)Nc3cccc4ccccc34)ccc2O[C@H]1CN(C)Cc1ccccc1 | 14 | -1 | 7
O=C(CSc1nc(-c2ccccc2)cc(C(F)(F)F)n1)Nc1cccc(Cl)c1Cl | 20 | -1 | nt
C[C@H](CO)N1C[C@H](C)[C@H](CN(C)Cc2ccc(Cl)c(Cl)c2)Oc2ccc(NC(=O)CCCCCC(=O)Nc3ccccc3N)cc2C1=O | 133* | -1 | nt
C[C@H]1CN([C@@H](C)CO)C(=O)c2cc(NC(=O)C3CC3)ccc2O[C@H]1CN(C)Cc1ccc(C(=O)Nc2ccccc2N)cc1 | 106* | 0 | nt
COc1ccc(OC)c(NC(=O)CC2Sc3ccccc3NC2=O)c1 (configuration not stated) | 3 | -1 | nt
CCC(C)C(Nc1ncnc2c1oc1ccccc12)C(=O)O (configuration not stated) | -6 | 1 | nt
C[C@H]1CN([C@@H](C)CO)C(=O)c2cc(NC(=O)Cc3cn(C)c4ccccc34)ccc2O[C@H]1CN(C)Cc1ccccc1 | 84* | 0 | nt
Cc1cc[n+](Cc2ccccn2)c(N)c1 | 9 | 1 | -26
Cc1cc(OCC(=O)Nc2ccccc2C(=O)O)cc(C)c1Cl | -9 | nt | nt
COC(=O)C1=C2C(=O)c3c(O)cc(CO)cc3OC2C(O)C=C1 (configuration not stated) | 108* | -13 | 45
COc1ccc(NC(=O)Nc2ccc3c(c2)CC(=O)N([C@H](C)CO)C[C@H](C)[C@H](CN(C)Cc2ccc(C(F)(F)F)cc2)O3)cc1 | 61 | 1 | -47
COc1cccc2cc(C(=O)CC3(O)C(=O)N(Cc4ccccc4)c4ccc(Br)cc43)c(=O)oc12 (configuration not stated) | 127* | -6 | nt
Cc1cc(=O)c2c(O)c3c(cc2o1)OC(C(C)(C)OC1OC(CO)C(O)C(O)C1O)C3 (configuration not stated) | -8 | 3 | -37
COc1ccc(CN2CCN(Cc3cccc(OC)c3OC)CC2)c(OC)c1 | 24 | 0 | nt
CNC(=O)c1ccc2nc(N)sc2c1 | 40 | 0 | -27
C[C@@H]1CN([C@H](C)CO)C(=O)Cc2cc(NC(=O)c3ccncc3)ccc2O[C@H]1CN(C)Cc1ccc(C(=O)Nc2ccccc2N)cc1 | 29 | 0 | nt
CC(=O)OC1CC2(C)C3CC=C4C(CC(O)C(O)C4(C)C)C3(C)CCC2(C)C1C(C)(O)C(=O)CCC(C)(C)O (configuration not stated) | -13 | 2 | -6
Cc1ccc(-c2nnc(SCC(=O)Nc3c(Cl)cc(Cl)cc3Cl)n2C)cc1 | 13 | 2 | nt
CC(=O)Nc1ccc(OCC(=O)Nc2ccc(Cl)c(Cl)c2)cc1 | -5 | 1 | nt
C[C@H](CO)N1C[C@H](C)[C@H](CN(C)Cc2ccc3c(c2)OCO3)Oc2ccc(NC(=O)Nc3ccccc3)cc2C1=O | 94* | 0 | nt
COc1c2c(c(O)c3c(=O)c4c(OC)c(O)ccc4oc13)C1CCCC(C)(O2)O1 (configuration not stated) | 21 | 1 | -35
SMILES | NOMO-1 viab | PD-1 reversal | Hedgehog inh
COc1ccc(NC(=O)Nc2cccc3c2O[C@@H](CN(C)S(=O)(=O)c2ccc(C)cc2)[C@@H](C)CN([C@H](C)CO)C3=O)cc1 | 11 | -3 | 94*
CC(Oc1ccc(F)cc1)C(=O)NCCN1CCOCC1 (configuration not stated) | -8 | 2 | nt
C/C1=C/CC/C(CO)=C\[C@H]2OC(=O)C(CN3CCCC3C(=O)O)[C@@H]2[C@@H](OC(=O)C(C)CO)C1 (some centres not stated) | nt | nt | 23
Cc1cc(N(CC(=O)Nc2ccc3c(c2)OCCO3)S(C)(=O)=O)ccc1Br | 28 | 1 | nt
COc1cc([N+](=O)[O-])ccc1NC(=O)CN(C)S(=O)(=O)c1ccccc1 | -10 | nt | nt
CCC(C)[C@H]1C(=O)O[C@H](C(C)C)C(=O)N(C)[C@@H](C(C)C)C(=O)O[C@H](C(C)C)C(=O)N(C)[C@@H](C(C)C)C(=O)O[C@H](CC(C)C)C(=O)N1C (some centres not stated) | 119* | -14 | 106*
CS(=O)(=O)N(CC(=O)Nc1ccc(I)cc1)c1cccc2ccccc12 | 43 | -2 | nt
COC(=O)c1c(NC(=O)c2ccc(Cn3cc(Cl)cn3)cc2)sc2c1CCC2 | 1 | nt | nt
CC(=O)Nc1ccc(C(=O)CSc2nc(C)cc(=O)[nH]2)cc1 | 24 | -2 | -7
COc1c(C)cc(Br)cc1C(=O)NC(=S)Nc1sc2c(c1C(N)=O)CCCCC2 | 9 | 0 | nt
C[C@H](CO)N1C[C@H](C)[C@H](CN(C)Cc2ccc3c(c2)OCO3)Oc2ccc(NC(=O)Cc3cn(C)c4ccccc34)cc2C1=O | 92* | -2 | 24
C[C@H]1CN([C@@H](C)CO)C(=O)c2cc(NC(=O)Nc3ccc(C(F)(F)F)cc3)ccc2O[C@H]1CN(C)C(=O)Nc1ccc2c(c1)OCO2 | 42 | -1 | 12
CCOC(=O)C1=C(S)N(C#N)C(=O)C(C#N)C12CCNCC2 (configuration not stated) | 11 | 1 | -38
CSc1ccccc1NC(=O)Cn1ccc([N+](=O)[O-])n1 | 11 | 0 | nt
C[C@H]1CN([C@@H](C)CO)C(=O)Cc2cc(NC(=O)Cc3ccccc3)ccc2O[C@@H]1CN(C)Cc1ccc(Oc2ccccc2)cc1 | 75 | -1 | 16
C=C1C(=O)O[C@H]2C1[C@H](OC(=O)/C(C)=C/CO)C/C(C)=C\CC[C@@]1(C)OC21 (some centres not stated) | 122* | -28 | 26
CC1(C)CCc2cc(-c3ccn(S(=O)(=O)c4ccc(Cl)cc4)n3)ccc2O1 | 68 | -1 | 26
Cc1ccc2ccc(C(Nc3ccccn3)c3ccc(Cl)c(Cl)c3)c(O)c2n1 (configuration not stated) | 117* | -14 | nt
C=C[C@@]12COC(=O)C(=C)[C@@H]1[C@@H](O)[C@H](C(=C)C(=O)OC)[C@@H](O)C2 | 83* | -10 | 8
CN(C)/C=C/C(=O)c1ccc2c(c1)CCC(C)(C)O2 | 121* | 0 | 51
C=C1[C@@H](C2=CC(=O)OC2)CC[C@@]2(O)[C@@H]1CC1[C@H]2CC[C@@H]2C[C@@H](O[C@H]3O[C@@H](C)[C@@H](O[C@@H]4O[C@H](CO[C@@H]5O[C@H](CO)[C@@H](O)[C@H](O)[C@H]5O)[C@@H](O)[C@H](O)[C@H]4O)[C@H](OC)[C@H]3O)CC[C@]12C (some centres not stated) | nt | nt | 27
COc1ccc(NC(=O)Nc2ccc3c(c2)C(=O)N([C@@H](C)CO)C[C@@H](C)[C@@H](CN(C)Cc2ccc(-c4ccccc4)cc2)O3)cc1 | 116* | -6 | 52
C[C@@H]1CN([C@H](C)CO)C(=O)c2cccc(NS(=O)(=O)c3cccs3)c2O[C@@H]1CN(C)Cc1ccc(C(=O)Nc2ccccc2N)cc1 | 138* | -1 | nt
O=C(CC1(O)C(=O)N(Cc2ccccc2)c2ccccc21)c1cc2ccccc2oc1=O (configuration not stated) | 105* | 0 | nt
CC(C(=O)Nc1cccc2ccccc12)N(c1ccc(Cl)cc1)S(C)(=O)=O (configuration not stated) | 14 | -3 | nt
SMILES | NOMO-1 viab | PD-1 reversal | Hedgehog inh
C[C@H](CO)N1C[C@H](C)[C@H](CN(C)C(=O)Nc2cccc3ccccc23)Oc2ccc(NC(=O)Cc3cn(C)c4ccccc34)cc2C1=O | 88* | -2 | -37
CS(=O)(=O)N(CC(=O)Nc1cccc(C(F)(F)F)c1)c1cc(Cl)c(Cl)cc1Cl | 140* | -3 | nt
O=C(COc1cccc2ccccc12)Nc1cc(C(=O)O)cc(C(=O)O)c1 | 7 | 3 | nt
O=c1cc(-c2ccccc2)oc2cc(Cl)cc(Cl)c12 | 3 | 0 | -43
COc1ccc(NC(=O)C(C)Oc2cc(C)c(Cl)c(C)c2)c([N+](=O)[O-])c1 (configuration not stated) | 6 | 0 | nt
Cc1cccc(NC(=O)C(=O)NCCCO)c1 | 22 | 4 | nt
